# Source: PubChem (several laboratories)
# Rows were chosen to be rich in hits. Some 2.7% of all compounds tested hit in one or more screens of this group.
# MPTP inh: mitochondrial permeability transition pore inhibitors, primary screen, biochemical, isolated mouse mitochondria, absorbance; 1.4% of 360,000 active; inhibition, % at 10 µM; Ca2+ swelling absorbance, 30 min;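 active = inhibition of 50% or more, scaled per plate between neutral and stimulator controls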;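 note: 0% = DMSO wells given calcium and 100% = 1 mM EGTA wells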
# ATG4B inhibitor: ATG4B protease inhibitors, primary screen, biochemical, fluorescence, uHTS; Cysteine protease ATG4B (Homo sapiens), Q9Y4P1; ATG4B cleavage of LC3-PLA2, NBD-HPC fluorescence, 1 h; inhibition, % at 8.33 µM; 0.51% of 340,000 active; in the data active = inhibition above about 40%
# Target sequence (Q9Y4P1 whole entry, looked up): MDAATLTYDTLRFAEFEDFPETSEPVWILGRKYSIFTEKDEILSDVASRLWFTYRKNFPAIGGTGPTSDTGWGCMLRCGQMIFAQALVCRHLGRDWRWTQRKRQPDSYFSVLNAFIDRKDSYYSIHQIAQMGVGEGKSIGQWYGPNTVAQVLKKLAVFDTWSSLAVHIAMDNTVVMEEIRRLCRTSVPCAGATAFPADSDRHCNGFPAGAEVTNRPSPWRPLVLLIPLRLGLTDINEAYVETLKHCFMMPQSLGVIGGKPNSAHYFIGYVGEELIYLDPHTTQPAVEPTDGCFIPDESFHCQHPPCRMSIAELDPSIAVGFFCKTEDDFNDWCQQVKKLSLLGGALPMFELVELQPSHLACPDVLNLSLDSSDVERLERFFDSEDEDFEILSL
# SKN-1 block: suppressors of acrylamide-induced Pgst-4::GFP reporter in worms, primary screen, SKN-1 inhibitor project, whole organism, uHTS, GFP/RFP fluorescence ratio, strain VP596. C. elegans VP596 Pgst-4::GFP/RFP ratio, 24 h. inhibition, % at 21.8 µM. 0.49% of 360,000 active;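 active = interference check ratio from 0.5 to 1.5 plus GFP to RFP signal ratio inhibition reaching or exceeding a fixed threshold, cut at about 30% in these data, passing the limit was not always enough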
# NRP1-CendR mod: modulators of CendR peptide binding to NRP-1, primary screen, biochemical, fluorescence polarization, uHTS; Neuropilin-1 (Homo sapiens), O14786; FAM-RPARPAR peptide binding to NRP-1; inhibition, % at 25 µM; 0.85% of 360,000 active; AID 602438, 2012;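 active = inhibition or corrected inhibition above about 18%, plus a signal ratio from 0.5 to 1.5, limit read from the data, passing the limit was not always enough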
# F508del corr: F508del CFTR correction, initial screen, CFBE line, single point | CFBE cells, YFP halide quenching; stimulated with forskolin plus potentiator P3; % fluorescence drop versus neutral controls | activity (quench increase), % at 7.58 µM | 0.36% of 350,000 active;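 active = mean added fluorescence quench of at least 8% versus neutral control, with both replicates also reaching 8%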;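 note: cells transiently co-express mutant CFTR-F508del with the halide-sensitive YFP; corrector assay measuring rescue of mutant channel to the surface after 24 h compound exposure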
# * marks the source's active call; other numbers are inactive results; . = no result shown; ! = not active in a repeat.
SMILES,MPTP inh,ATG4B inhibitor,SKN-1 block,NRP1-CendR mod,F508del corr
O=C(NNS(=O)(=O)c1ccc(F)cc1)C1CCN(Cc2cccc(F)c2)CC1,-1,-1,-6,18,-1
COc1ccc(NC2CC(=O)N(CCc3ccccc3)C2=O)cc1 (stereo not drawn),-2,5,38*,-2,.
COc1ccccc1N1CCN(c2nc(C)nc3c2oc2ccccc23)CC1,0,45*,-2,-4,.
Cc1nnc(-c2cccc(Br)c2)c2cn(-c3cccc(Br)c3)nc12,23,2,36*,115,.
CCC1CCCCN1CCN1C(=O)C2C(C(=O)Nc3ccc(OC)cc3)C3C=CC2(O3)C1C(=O)NC1CCCCC1 (stereo not drawn),1,-8,37*,7,0
CCCNC(=O)N1CC2(CN(CC3CC3)C2)c2c([nH]c3cc(OC)ccc23)[C@H]1CO,.,.,.,.,-2
COc1ccc2c3c([nH]c2c1)[C@H](CO)N(C(=O)Nc1ccccc1F)CC31CN(C(=O)c2ccccc2F)C1,.,.,.,.,-1
COc1ccc(C(=O)/C=C/c2ccc(OC)c(CN3CCOCC3)c2)cc1,1,-6,61*,2,.
CCc1nnc(NC(=O)CCC(=O)N2CCCC2)s1,0,-13,2,-4,.
CCCOc1ccc(N2C(=O)CC(N3CCN(CCN=CC4C(=O)CC(C)(C)CC4=O)CC3)C2=O)cc1 (stereo not drawn),0,-8,2,25*,-1
O=S(=O)(NCc1csc(-c2cccs2)n1)c1cccs1,3,-1,-7,35*,.
O=C(O)CCC(=O)NCCc1cccc(Cl)c1,0,-3,-2,-8,3
Cc1noc(C)c1S(=O)(=O)Nc1ccc2c(c1)C(=O)N([C@@H](C)CO)C[C@@H](C)[C@@H](CN(C)C(=O)NC(C)C)OCCCC[C@H](C)O2,.,.,.,.,1
CC(=O)Nc1ccc(S(=O)(=O)NC2=C(N3CCN(Cc4ccccc4)CC3)C(=O)c3ccccc3C2=O)cc1,2,3,4,10,15*!
Cc1cccc(C)c1OC(=O)C(c1ccccc1)c1ccccc1,1,3,2,9,-2
C[C@@H]1CN([C@@H](C)CO)C(=O)c2cc(C#CCN(C)C)cnc2O[C@H]1CN(C)Cc1ccc(-c2ccccc2)cc1,.,.,.,.,9.2*!
Cc1nc(N2CCC(C)CC2)c2c(C)c(C(=O)Nc3ccc4c(c3)OCCO4)sc2n1,-1,-5,11,15,1
CC(=NNC(=S)N1CC2CCC(CC2)C1)c1cnccn1,-2,-7,8,-2,11*
CCOC(=O)c1c(NC(=O)COC(=O)Cn2cnc3ccccc32)sc2c1CCC(C)C2 (stereo not drawn),-1,-7,5,33*,-1
O=C(Nc1cccc(F)c1)c1cc(S(=O)(=O)N2CCC(C(=O)O)CC2)ccc1F,-2,10,7,-7,.
COc1ccc(S(=O)(=O)Nc2ccc3c(c2)C(=O)N([C@@H](C)CO)C[C@H](C)[C@@H](CN(C)Cc2ccc4c(c2)OCO4)O3)cc1,.,.,.,.,4
O=C(COc1ccccc1)Nc1ccncc1,-4,-3,1,-14,0
Oc1ccc2ccccc2c1CN1CCCCC1,0,-1,13,26*,-2
COc1cccc(NC(=S)N(Cc2cccc(Br)c2)CC2CCC(C(=O)O)CC2)c1 (stereo not drawn),-1,0,-2,30*,-1
Cc1ccc(S(=O)(=O)NCC[C@@H]2CC[C@H](NC(=O)c3cccc(F)c3)[C@@H](CO)O2)cc1,.,.,.,.,1
SMILES,MPTP inh,ATG4B inhibitor,SKN-1 block,NRP1-CendR mod,F508del corr
Cc1cc(C(=O)N[C@H](c2ccccc2)[C@@]2(C)C[C@@H]2[C@@H](C)C(=O)Nc2ccc3ccccc3c2)no1,-1,-6,8,16,3
CCCC#Cc1ccc([C@H]2[C@@H](CO)N3CCCCN(S(=O)(=O)c4ccccc4C)C[C@H]23)cc1,.,.,.,.,14*
c1ccc(-c2cc3c(N4CCOCC4)ncnc3s2)cc1,-1,-7,38*,-3,.
COc1ccc(NC(=S)NNC(=O)COc2ccc(Cl)cc2Cl)cc1,4,10,6,-6,.
CC1CCCN(C(=O)c2ccc3c(c2NCCO)C(=O)c2ccccc2C3=O)C1 (stereo not drawn),4,12,23,19*,.
COc1cc(/C=C2/SC(=O)N(Cc3ccccc3Cl)C2=O)ccc1OCc1ccncc1,-10,-1,3,21*,.
Fc1ccc(CNC(=S)NC2CCCC2)cc1,6,17,12,32*,-1
CCN1CCN(c2ccc(S(=O)(=O)N3CCCCC3)cc2NC(=O)/C=C/c2ccc([N+](=O)[O-])cc2)CC1,-1,-7,15,1,3
C[C@H]1CN([C@@H](C)CO)C(=O)Cc2cc(NC(=O)NC3CCCCC3)ccc2O[C@@H]1CN(C)C,.,.,.,.,0
CNC[C@H]1OCCCC[C@H](C)Oc2ccc(NC(=O)CCC(F)(F)F)cc2C(=O)N([C@H](C)CO)C[C@@H]1C,.,.,.,.,-2
O=c1[nH]c2ccc([N+](=O)[O-])cc2nc1/C=C(\O)c1ccccc1,2,-1,7,84*,-2
COc1ccc(S(=O)(=O)N/N=C\c2ccc3c(c2)OCO3)c(OC)c1,2,2,0,30*,0
CC(C)(C)OC(=O)N1O[C@H]2C[C@@H]1[C@@H]1[C@@H]2N=NN1C12CC3CC(CC(C3)C1)C2,-3,-2,22,2,2
C[C@@H]1CCCCO[C@H](CN(C)S(=O)(=O)c2ccc(Cl)cc2)[C@@H](C)CN([C@@H](C)CO)C(=O)c2cc(NS(=O)(=O)c3ccccc3)ccc2O1,.,.,.,.,5
CCc1ccc(S(=O)(=O)/N=C2\C=C(NS(=O)(=O)c3ccccc3)C(=O)c3ccccc32)cc1,13,-1,-8,16,0
Cc1ccc(C(=O)N/C(=C\c2ccc(-c3ccccc3[N+](=O)[O-])o2)C(=O)NCCCN2CCOCC2)cc1,0,-11,-2,26*,-5
COc1ccc(CNC(=O)C[C@H]2C[C@@H]3c4cc(NC(=O)C5CCC5)ccc4O[C@@H]3[C@@H](CO)O2)cc1,.,.,.,.,0
Fc1cccc(CCN2CCNC[C@@H]2Cc2ccccc2)c1,22,6,2,0,3
C[C@H]1CN([C@@H](C)CO)C(=O)c2cc(C#CC3(O)CCCC3)cnc2O[C@@H]1CN(C)Cc1cccnc1,.,.,.,.,-1
CCCNC(=O)C[C@@H]1C[C@@H]2c3cc(NC(=O)Nc4ccc(OC)cc4)ccc3O[C@@H]2[C@H](CO)O1,.,.,.,.,-3
